In all, about 1,300 compounds went through this assay and about 750 (58%) were called active. Some of the results follow. Values without a mark were called inactive.
molecular target: Sulfhydryl oxidase 1 (Homo sapiens) (UniProt O00391); assay: QSOX1 enzyme inhibitors, primary screen, biochemical, ROS-Glo H2O2 luminescence, HTS (AID 1347418); conditions: recombinant QSOX1, ROS-Glo H2O2 luminescence, at 12.5 µM, active compounds read high; active = any value above zero unless noted
Sequence (O00391 whole entry, looked up): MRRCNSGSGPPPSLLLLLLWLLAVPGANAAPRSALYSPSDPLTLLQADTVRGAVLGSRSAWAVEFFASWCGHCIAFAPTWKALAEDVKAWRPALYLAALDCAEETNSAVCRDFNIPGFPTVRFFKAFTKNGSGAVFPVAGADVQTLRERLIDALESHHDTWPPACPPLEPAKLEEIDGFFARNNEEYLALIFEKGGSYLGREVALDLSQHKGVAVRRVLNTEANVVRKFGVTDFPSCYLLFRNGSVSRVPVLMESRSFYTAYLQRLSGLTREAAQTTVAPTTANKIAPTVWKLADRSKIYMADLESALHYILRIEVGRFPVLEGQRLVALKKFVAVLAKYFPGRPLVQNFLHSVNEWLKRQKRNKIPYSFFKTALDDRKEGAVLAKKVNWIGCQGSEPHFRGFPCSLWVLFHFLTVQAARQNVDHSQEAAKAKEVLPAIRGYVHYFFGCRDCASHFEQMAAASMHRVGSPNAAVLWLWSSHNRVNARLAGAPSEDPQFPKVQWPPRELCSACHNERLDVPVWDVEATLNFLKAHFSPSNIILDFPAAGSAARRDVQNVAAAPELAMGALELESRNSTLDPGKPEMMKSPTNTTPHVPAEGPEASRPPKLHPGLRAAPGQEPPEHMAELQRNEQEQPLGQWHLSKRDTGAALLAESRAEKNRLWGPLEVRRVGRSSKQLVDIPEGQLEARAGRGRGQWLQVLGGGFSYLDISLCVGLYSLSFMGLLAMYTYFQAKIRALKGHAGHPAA

Structure (SMILES) | inhibition
CCCN1CCC[C@@H](c2cccc(O)c2)C1 | -1.9%
COc1ccc(C(CN(C)C)C2(O)CCCCC2)cc1 (configuration not stated) | -1.3%
NNC(N)=O | 2% (active)
C[C@@H]1O[C@@H](O[C@H]2C[C@@H](O)[C@]3(CO)[C@@H]4C(CC[C@]3(O)C2)[C@@]2(O)CC[C@H](C3COC(=O)C3)[C@@]2(C)C[C@H]4O)[C@H](O)[C@H](O)[C@H]1O (some centres not stated) | -6.9%
NCc1cc(=O)[nH]o1 | -4.8%
O=C(CCCN1CCC2(CC1)C(=O)NCN2c1ccccc1)c1ccc(F)cc1 | -1% [setting not given]
N#CC(C#N)=Cc1ccc(O)c(O)c1 | 31.5% (active)
c1ccc(C2CC2)c(OCC2=NCCN2)c1 | -2%
O=[N+]([O-])c1ccc2nc(N3CCNCC3)ccc2c1 | 0.9% (active)
CC(N)c1cccc(Cl)c1Cl (configuration not stated) | 6.2% (active)
CCCN1CCC[C@H](c2cccc(O)c2)C1 | 0.7% (active)
O=C(N[C@H]1CN2CCC1CC2)c1ccc(Cl)cc1 | 0.7% (active)
c1ccc2cc(CC3=NCCN3)ccc2c1 | -1.3% [setting not given]
NC(=O)CI | -1.4%
CCCCc1ccc(C(=O)O)nc1 | -1.9%
NC1CC1c1ccccc1 (configuration not stated) | -0.7%
CCCn1c(=O)c2[nH]c(C3CCCC3)nc2n(CCCOC(=O)c2ccc(S(=O)(=O)F)cc2)c1=O | -1.3%
O=C(O)[C@@H]1CCN1 | 9.3% (active)
CC[C@@H](CO)NC(=O)[C@@H]1C=C2c3cccc4[nH]cc(c34)C[C@H]2N(C)C1 | 6.3% [setting not given] (active)
Fc1ccc(C(OCCN2CCN(CCCc3ccccc3)CC2)c2ccc(F)cc2)cc1 | 6.5% (active)
O=[N+]([O-])c1cc(O)c(O)c([N+](=O)[O-])c1 | 13% (active)
O=c1[nH]c2ccccc2n1CCCN1CCC(n2c(=O)[nH]c3cc(Cl)ccc32)CC1 | -1.8% [setting not given]
Cc1o[nH]c(=O)c1CC(N)C(=O)O (configuration not stated) | 4.2% (active)

Structure (SMILES) | inhibition
Clc1ccc(N2CC3CCC(C2)N3)nn1 | 1.8% (active)
NC(=NCCC[C@H](N)C(=O)O)N[N+](=O)[O-] | -2.6%
C[Se]C[C@H](N)C(=O)O | 3.9% (active)
COc1ccc2c(c1OC)C(=O)O[C@H]2[C@@H]1c2cc3c(cc2CCN1C)OCO3 | -2.2%
NNC(=O)c1ccc(O)cc1 | -1%
CC(C)(C)NCC(O)c1ccccc1Cl (configuration not stated) | -0.6%
CN1CC[C@@]2(C)c3cc(O)ccc3N(C)C12 (some centres not stated) | 15.2% (active)
Nc1ccncc1 | -1% [setting not given]
N=C(N)c1ccc(CS(=O)(=O)F)cc1 | -0.1%
CCCN(CCC)[C@@H]1CCc2ccc(O)cc2C1 | 6.3% (active)
OC1CCCCC1N1CCC(c2ccccc2)CC1 (configuration not stated) | -0.9% [setting not given]
CCN(CCCl)Cc1ccccc1Br | 1.5% (active)
c1ccc2c(N3CCNCC3)cccc2c1 | 2.2% (active)
CC(N)[C@H](O)c1ccc(O)c(O)c1 (some centres not stated) | 10.4% [setting not given] (active)
CC(=O)NCCc1c[nH]c2ccccc12 | 12.2% [setting not given] (active)
c1ccc(C2(c3ccccc3)CC2C2=NCCN2)cc1 (configuration not stated) | -0.8%
C=CCN1CC[C@]23c4c5ccc(O)c4O[C@@H]2/C(=N/N=C2\CC[C@@]4(O)C6Cc7ccc(O)c8c7[C@@]4(CCN6CC=C)[C@@H]2O8)CC[C@@]3(O)C1C5 | 1.8% (active)
C#CCN[C@H](C)Cc1ccccc1 | 4.3% [setting not given] (active)
COc1ccccc1N1CCNCC1 | -0.9% [setting not given]
NCCc1c[nH]c2ccc(O)cc12 | 23.8% (active)
Cn1c(CCCC(=O)O)nc2cc(N(CCCl)CCCl)ccc21 | 33.3% (active)
CCCN1CCc2cccc3c2[C@H]1Cc1ccc(O)c(O)c1-3 | 25.2% (active)
CC(C)[C@H]1CN[C@H](C(=O)O)[C@H]1CC(=O)O | 0.8% (active)

Structure (SMILES) | inhibition
CN1CCc2cccc(Cl)c2CC1 | -4.5%
COC(=O)[C@@H](N)CCCN=C(N)N[N+](=O)[O-] | 2.4% (active)
C[C@H](N)CN1CCc2ccc(Br)cc21 | 35.7% (active)
CC(=O)[C@H]1CC[C@H]2[C@@H]3CC[C@H]4C[C@H](O)CC[C@]4(C)[C@H]3C(=O)C[C@]12C | -0.2% [setting not given]
O=c1[nH]oc2c1CCNC2 | -7.3%
OCc1cnc[nH]1 | -0.7%
O=C(O)c1cc[c]([Hg][Cl])cc1 | -7.7%
CCN1C[C@@]2(COC)C3[C@@H](OC)C4[C@@H]1C3([C@@H]1C[C@@]3(O)[C@H](OC(=O)c5ccccc5)[C@@H]1[C@]4(OC(C)=O)[C@@H](O)[C@@H]3OC)[C@H](OC)C[C@H]2O | 2.6% (active)
C=CCN1CCc2cccc3c2[C@H]1Cc1ccc(O)c(O)c1-3 | 23.6% (active)
CS(=N)(=O)CC[C@H](N)C(=O)O (some centres not stated) | 2% (active)
COc1ccc2[nH]c3c(c2c1)CCNC3 | 0.8% (active)
NC(CCP(=O)(O)O)C(=O)O (configuration not stated) | 2.8% (active)
NC(N)=NOCC[C@H](N)C(=O)O | 4% [setting not given] (active)
CN1CC[C@@]2(C)c3cc(OC(=O)Nc4ccccc4)ccc3N(C)[C@@H]12 | 8.3% (active)
O=P1(N(CCCl)CCCl)NCCCO1 (configuration not stated) | 4.8% (active)
COc1ccc2c(c1O)-c1cccc3c1[C@@H](C2)N(C)CC3 | 3.5% (active)
CN(N=O)c1ccc(O)c(O)c1 | 5.2% (active)
C=CCN(C1=NCCN1)c1c(Cl)cccc1Cl | -6.5%
Cc1c(C(=O)c2cccc3ccccc23)c2cccc3c2n1[C@H](CN1CCOCC1)CO3 | 7.5% [setting not given] (active)
Oc1ccc2c3c1O[C@H]1c4oc5ccccc5c4C[C@@]4(O)C(C2)N(CC2CC2)CCC314 (some centres not stated) | 1.7% [setting not given] (active)
Cc1[nH]c2ccc(O)cc2c1CCN | 16.3% [setting not given] (active)
C=C(C)[C@H]1Cc2c(ccc3c2O[C@@H]2COc4cc(OC)c(OC)cc4[C@@H]2C3=O)O1 | 8.2% [setting not given] (active)
CC[C@@H](CO)NC(=O)[C@@H]1C=C2c3cccc4c3c(cn4C)C[C@H]2N(C)C1 | 1.6% [setting not given] (active)

Structure (SMILES) | inhibition
CC(O)(CS(=O)(=O)c1ccc(F)cc1)C(=O)Nc1ccc(C#N)c(C(F)(F)F)c1 (configuration not stated) | -1.2% [setting not given]
C#CCOC(=O)C1=CCCN(C)C1 | -6.3%
CCCN(CCC)C1CCc2ccc(O)cc2C1 (configuration not stated) | 3.7% (active)
C[C@]12CCC3C(CC[C@H]4C[C@H](O)CC[C@]34C)C1CC[C@@H]2C(=O)CO (some centres not stated) | -1.5%
NC(=O)c1cc(N2CC2)c([N+](=O)[O-])cc1[N+](=O)[O-] | -2.6%
CC(N)Cc1c[nH]c2ccc(O)cc12 (configuration not stated) | 20.8% [setting not given] (active)
O=C1C=CC(=O)C=C1 | -2.3%
NCCc1ccc(O)cc1 | -0.2% [setting not given]
C[C@]12N[C@H](Cc3ccccc31)c1ccccc12 | 2.8% [setting not given] (active)
Ic1ccccc1CNC1C2CCN(CC2)C1C(c1ccccc1)c1ccccc1 (configuration not stated) | -6.2%
c1ccc(CCCN2CCN(CCOC(c3ccccc3)c3ccccc3)CC2)cc1 | 7% (active)
O=C(O)c1nn(Cc2ccc(Cl)cc2Cl)c2ccccc12 | 6.3% [setting not given] (active)
NC(=O)CN1CC(O)CC1=O (configuration not stated) | 1.1% [setting not given] (active)
NCC(CP(=O)(O)O)c1ccc(Cl)cc1 (configuration not stated) | 0.1% (active)
CNCCc1c[nH]c2ccc(O)cc12 | 9.6% [setting not given] (active)
O=C1CC[C@@]2(O)C3Cc4ccc(O)c5c4C2(CCN3CC2CC2)[C@H]1O5 (some centres not stated) | 1.2% [setting not given] (active)
O=C(O)CC[N+](=O)[O-] | -3.4% [setting not given]
CC(CCc1ccccc1)NC(C)C(O)c1ccc(O)cc1 (configuration not stated) | 0.8% (active)
CCOC(=O)c1ncn2c1[C@@H]1CCCN1C(=O)c1cc(OC)ccc1-2 | 3.1% (active)
NC1CCc2cc(O)c(O)cc2C1 (configuration not stated) | 12.7% (active)
O=c1[nH]c2ccccc2n1C1CCN(CCCC(c2ccc(F)cc2)c2ccc(F)cc2)CC1 | 4.6% [setting not given] (active)
CCCN(CCC)CCc1c[nH]c2ccc(C(N)=O)cc12 | -6.3% [setting not given]
CC(=O)[C@H]1CC[C@H]2[C@@H]3CC[C@H]4C[C@](C)(O)CC[C@]4(C)[C@H]3CC[C@]12C | 0.1% [setting not given] (active)

— PubChem BioAssay AID1347418 (Sanford-Burnham Center for Chemical Genomics, 2020)
